In PubChem BioAssay (NCI):
This is part of a sample that, as a whole, favours compounds with a hit. Of some 83,000 tested, about 20% had one in any assay.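 Percent growth is the endpoint: 0 to 100 indicates growth inhibition (40 means 60% inhibition), 0 means no net growth, and negative values indicate cell death.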 A number with no mark means an inactive call. Calls of active or inactive are those of the source. How the source made its calls: active means growth percent below 10; inactive means the rest.

Tests used:
Assay in all cases: NCI-60 one-dose screen, 48 h (100 = growth as untreated, 0 = no growth, -100 = all killed)
Conditions in all cases: 10 µM unless noted
[1] = system: HCT-15 colon
[2] = system: HT29 colon
[3] = system: SNB-75 CNS
[4] = system: SNB-19 CNS
[5] = system: U251 CNS
[6] = system: PC-3 prostate
[7] = system: SK-MEL-5 melanoma
[8] = system: UACC-62 melanoma
[9] = system: LOX IMVI melanoma
[10] = system: SK-MEL-28 melanoma
[11] = system: SK-MEL-2 melanoma
[12] = system: EKVX NSCLC
[13] = system: SN12C renal
[14] = system: UO-31 renal
[15] = system: TK-10 renal
[16] = system: ACHN renal
[17] = system: CAKI-1 renal
[18] = system: A498 renal
[19] = system: CCRF-CEM leukemia
[20] = system: MOLT-4 leukemia

COC(=O)c1c2c(c(C)[n+]([O-])c1C)C(=O)C=C(NCc1ccc(OC)cc1)C2=O
growth [1]: -43.9% (active)
growth [2]: 3.5% (active)
growth [3]: -97% (active)
growth [4]: -73.8% (active)
growth [5]: -45.7% (active)
growth [6]: -6.9% (active)
growth [7]: -96.6% (active)
growth [8]: -75.1% (active)
growth [9]: -12% (active)
growth [10]: -6.37% (active)
growth [11]: -22.2% (active)
growth [12]: -57.6% (active)
growth [13]: -63% (active)
growth [14]: -9.55% (active)
growth [15]: 28.4%
growth [16]: -11.5% (active)
growth [17]: 0.875% (active)
growth [18]: -15.4% (active)
growth [19]: 3.4% (active)
growth [20]: -35.5% (active)

CC(=O)Cc1nsc(NC(=O)c2cc(-c3cc(Cl)cc(Cl)c3)oc2C)n1
growth [1]: 99.4%
growth [2]: 102%
growth [3]: 84.1%
growth [4]: 101%
growth [5]: 93.2%
growth [6]: 93.7%
growth [7]: 99.9%
growth [8]: 88.7%
growth [9]: 97%
growth [10]: 103%
growth [11]: 102%
growth [12]: 97.3%
growth [13]: 98.8%
growth [14]: 81%
growth [15]: 130%
growth [16]: 105%
growth [17]: 90.8%
growth [18]: 103%
growth [19]: 103%
growth [20]: 96.7%

Cc1ccccc1/C=C1\CN(C(=O)OC(C)(C)C)C/C(=C\c2ccccc2C)C1=O
growth [1]: 1.66% (active)
growth [2]: -26.4% (active)
growth [3]: 53.4%
growth [4]: 39.1%
growth [5]: 0.0873% (active)
growth [6]: 21.9%
growth [7]: 83%
growth [8]: 28.7%
growth [9]: -62.4% (active)
growth [10]: 55.5%
growth [11]: 86.4%
growth [12]: 55.6%
growth [13]: -6.85% (active)
growth [14]: 31.9%
growth [16]: -21.7% (active)
growth [17]: 28.8%
growth [18]: 84.8%
growth [19]: 2.95% (active)
growth [20]: 10.8%

CCOC(=O)c1c2c(n3ccc(C)cc13)C(=O)c1ccccc1C2=O
growth [1]: 85.2%
growth [2]: 87.8%
growth [3]: 100%
growth [4]: 98.4%
growth [5]: 92.8%
growth [6]: 78%
growth [7]: 82.1%
growth [8]: 92.6%
growth [9]: 94%
growth [10]: 111%
growth [11]: 90.2%
growth [12]: 91.2%
growth [13]: 95.8%
growth [14]: 60.6%
growth [16]: 96.4%
growth [17]: 80.1%
growth [18]: 83.8%
growth [19]: 99.9%
growth [20]: 89.9%

CC(=O)N(N=Nc1ccccc1)c1cccc2ccccc12
growth [1]: 17.1%
growth [2]: 35.2%
growth [3]: 129%
growth [4]: 106%
growth [5]: 81.7%
growth [6]: 68.1%
growth [7]: 84.3%
growth [8]: 75.3%
growth [9]: 76.5%
growth [10]: 100%
growth [11]: 20.1%
growth [12]: 101%
growth [13]: 85.7%
growth [14]: 61.2%
growth [15]: 96.8%
growth [16]: 8.59% (active)
growth [17]: 31.8%
growth [18]: 115%
growth [20]: 76.8%

COc1ccc(Cc2cc(-c3ccccc3)nn(Cc3ccccc3)c2=O)cc1OC
growth [1]: 28.7%
growth [2]: 29.1%
growth [3]: 58.3%
growth [4]: 46.5%
growth [5]: 32.7%
growth [6]: 20.8%
growth [7]: -3.54% (active)
growth [8]: 30.6%
growth [9]: 48.4%
growth [10]: 59.3%
growth [11]: 36.1%
growth [12]: 14.4%
growth [13]: 20.2%
growth [14]: 14.7%
growth [15]: 49.8%
growth [16]: 27.1%
growth [17]: 46.3%
growth [18]: -16.9% (active)
growth [20]: 9.1% (active)

Cc1ccc(/C=N/Nc2nc(Nc3ccccc3)nc(-n3nc(C)cc3C)n2)cc1
growth [1]: 25.2%
growth [2]: 32.7%
growth [3]: 83.4%
growth [4]: 74.4%
growth [5]: 33.8%
growth [6]: 31.1%
growth [7]: -12.6% (active)
growth [8]: 44.9%
growth [9]: 32.6%
growth [10]: 68.6%
growth [11]: 32.6%
growth [12]: 27.3%
growth [13]: 48.9%
growth [14]: 20.1%
growth [15]: 3.47% (active)
growth [16]: 35.5%
growth [17]: -21.1% (active)
growth [18]: 58.5%
growth [20]: 42.3%

COc1cc2c(c(OC)c1OC)-c1ccc(OC)c(=O)cc1[C@@H](NC(=O)CCl)CC2
growth [1]: 7.81% (active)
growth [2]: 4.97% (active)
growth [3]: 78.9%
growth [4]: 39.1%
growth [5]: 4.55% (active)
growth [6]: 22.8%
growth [7]: -73.7% (active)
growth [8]: 20.8%
growth [9]: -18.2% (active)
growth [10]: 47%
growth [11]: 41.1%
growth [12]: 74.3%
growth [13]: 19.3%
growth [14]: 32.8%
growth [15]: 34.1%
growth [16]: 25.4%
growth [17]: 30.1%
growth [18]: -4.98% (active)
growth [20]: 20.9%

CC1(C)CCC(S(=O)(=O)c2ccc3c(c2)/C(=N\O)c2cc(S(=O)(=O)N4CCC(O)(c5cccc(C(F)(F)F)c5)CC4)ccc2-3)CC1
growth [1]: 16.3%
growth [2]: -80.1% (active)
growth [3]: -98.2% (active)
growth [4]: -81.9% (active)
growth [5]: -98.6% (active)
growth [6]: -71.5% (active)
growth [7]: -92.7% (active)
growth [8]: -84.9% (active)
growth [9]: -86.1% (active)
growth [10]: -71.7% (active)
growth [11]: -90.2% (active)
growth [12]: -33.4% (active)
growth [13]: 3.73% (active)
growth [14]: 45.6%
growth [15]: -35.7% (active)
growth [16]: -13.3% (active)
growth [17]: -37.7% (active)
growth [18]: -51.5% (active)
growth [20]: -69.2% (active)

COCCNC(=O)c1ccc(-c2nc3ccc4[nH]ncc4c3c3c2CCCC3)cc1
growth [1]: 19.3%
growth [2]: 44.5%
growth [3]: -6.65% (active)
growth [4]: 67.7%
growth [5]: 43.4%
growth [6]: 34.8%
growth [7]: 44.8%
growth [8]: 21.4%
growth [9]: 29.1%
growth [10]: 39.6%
growth [11]: 40.2%
growth [12]: 45.7%
growth [13]: 33%
growth [14]: 8.86% (active)
growth [16]: 14.9%
growth [17]: -4.05% (active)
growth [18]: -9.26% (active)
growth [19]: 18.1%
growth [20]: 17.8%

COc1cc(-c2cc(-c3ccc(N(C)C)cc3)nc(N3CCC(O)CC3)c2C#N)cc(OC)c1OC
growth [1]: -41.1% (active)
growth [2]: 2.08% (active)
growth [3]: -17.2% (active)
growth [4]: 30.2%
growth [5]: 12.9%
growth [6]: 12.7%
growth [7]: -99% (active)
growth [8]: -26.8% (active)
growth [9]: -0.767% (active)
growth [10]: -28.7% (active)
growth [11]: -54.2% (active)
growth [12]: 21.7%
growth [13]: 26.4%
growth [14]: -45.1% (active)
growth [15]: 14.9%
growth [16]: 15.1%
growth [17]: -22.6% (active)
growth [18]: 26.3%
growth [20]: 2.62% (active)

OB(O)c1cccc(-c2nc3ccc4[nH]ncc4c3c3c2CCCC3)c1
growth [1]: 37.6%
growth [2]: 48.1%
growth [3]: -30.6% (active)
growth [4]: 78.4%
growth [5]: 56.7%
growth [6]: 53.9%
growth [7]: 68.1%
growth [8]: 35.5%
growth [9]: 35.6%
growth [10]: 91.9%
growth [11]: 81.1%
growth [12]: 65.6%
growth [13]: 48.8%
growth [14]: 35.1%
growth [15]: 29.3%
growth [16]: 38%
growth [17]: -11.5% (active)
growth [18]: 15.2%
growth [20]: 28.7%

CCn1c(=S)[nH]c2c(=O)n(C)c(=O)n(C)c21
growth [1]: 101%
growth [2]: 112%
growth [3]: 96.2%
growth [4]: 100%
growth [5]: 95.9%
growth [6]: 100%
growth [7]: 106%
growth [8]: 116%
growth [9]: 98.8%
growth [10]: 109%
growth [11]: 103%
growth [12]: 95.1%
growth [13]: 101%
growth [14]: 93.9%
growth [16]: 97.6%
growth [17]: 102%
growth [18]: 113%
growth [19]: 102%
growth [20]: 98.2%

Cn1cc(-c2csc(-c3ccc(Cl)cc3)n2)c2cccnc21
growth [1]: -31.9% [100 µM] (active)
growth [2]: -70.3% [100 µM] (active)
growth [3]: -82.5% [100 µM] (active)
growth [4]: -41.8% [100 µM] (active)
growth [5]: 4.92% [100 µM] (active)
growth [6]: -16.7% [100 µM] (active)
growth [7]: -86.9% [100 µM] (active)
growth [8]: -38.5% [100 µM] (active)
growth [9]: 1.66% [100 µM] (active)
growth [10]: -63.9% [100 µM] (active)
growth [11]: -22% [100 µM] (active)
growth [12]: -14.4% [100 µM] (active)
growth [13]: -42.7% [100 µM] (active)
growth [14]: -37.5% [100 µM] (active)
growth [15]: -26.1% [100 µM] (active)
growth [16]: -50.9% [100 µM] (active)
growth [17]: -29.3% [100 µM] (active)
growth [18]: -79.9% [100 µM] (active)
growth [20]: 2.44% [100 µM] (active)

O=C(CSc1nnc2n1S(=O)(=O)c1ccccc1N2c1ccccc1)Nc1nc2ccc(F)cc2s1
growth [1]: 104%
growth [2]: 104%
growth [3]: 85.5%
growth [4]: 99.6%
growth [5]: 103%
growth [6]: 89.5%
growth [7]: 87.7%
growth [8]: 81.2%
growth [9]: 85.8%
growth [10]: 117%
growth [11]: 56.8%
growth [12]: 103%
growth [13]: 118%
growth [14]: -15.4% (active)
growth [15]: 125%
growth [16]: 91.3%
growth [17]: 85.3%
growth [18]: 122%
growth [20]: 86.8%

CC(C)N1CN2C(=S)NC3C2N(C1)C(=S)N3C (stereo unspecified)
growth [1]: 105%
growth [2]: 92.4%
growth [3]: 85.5%
growth [4]: 100%
growth [5]: 101%
growth [6]: 98%
growth [7]: 97.9%
growth [8]: 96.6%
growth [9]: 98.9%
growth [10]: 114%
growth [11]: 93.4%
growth [12]: 103%
growth [13]: 97.6%
growth [14]: 95.9%
growth [15]: 97.2%
growth [16]: 117%
growth [17]: 92.6%
growth [18]: 102%
growth [20]: 104%
